CYP2C19 inhib: blockers of cytochrome P450 2C19 activity – biochemical, luminescence, ADME assay, primary screen; CYP2C19 Supersomes, luciferin-H EGE luminescence, 30 min; hit rate 21% among 96,000; inhibition, % at 5 µM;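 active means CYP2C19 inhibition above a set limit at 5 µM in the primary screen, cut at about 50% in these data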;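 further: plate controls were negative control wells for no effect and 2.5 mM tranylcypromine positive control for full effect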
Target sequence (P33261 whole entry, looked up): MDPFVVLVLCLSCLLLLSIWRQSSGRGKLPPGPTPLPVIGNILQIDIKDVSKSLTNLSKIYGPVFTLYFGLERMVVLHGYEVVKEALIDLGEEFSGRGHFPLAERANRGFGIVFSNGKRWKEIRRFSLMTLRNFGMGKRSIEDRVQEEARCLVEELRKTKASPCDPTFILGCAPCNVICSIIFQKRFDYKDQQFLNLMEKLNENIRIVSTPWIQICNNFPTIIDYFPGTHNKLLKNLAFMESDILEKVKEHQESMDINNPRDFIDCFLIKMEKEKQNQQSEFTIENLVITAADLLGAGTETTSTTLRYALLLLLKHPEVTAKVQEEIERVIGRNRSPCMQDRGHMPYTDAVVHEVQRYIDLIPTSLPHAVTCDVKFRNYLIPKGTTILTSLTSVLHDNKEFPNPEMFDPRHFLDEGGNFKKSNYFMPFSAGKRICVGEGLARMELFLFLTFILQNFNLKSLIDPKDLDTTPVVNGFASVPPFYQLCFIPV
EphB4 antag: EphB4-ephrin-B2 interaction antagonists, primary screen, biochemical, TNYL-RAW peptide probe, fluorescence polarization; inhibition, % at 7 µM; AID 720, 2007; EphB4 LBD / TNYL-RAW-Alexa532 peptide; hit rate 0.15% among 97,000; Ephrin type-B receptor 4 (Homo sapiens), P54760;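 active means inhibition above the screen-wide mean inhibition plus 3 SD, cut at about 15% in these data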;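 further: 0% = DMSO wells and 100% = excess unlabeled TNYL-RAW peptide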
CYP2C9 inhib: blockers of cytochrome P450 2C9 activity – biochemical, luminescence, ADME assay, primary screen. AID 777, 2007. CYP2C9 Supersomes, luciferin-H conversion. inhibition, % at 5 µM. hit rate 20% among 96,000. P11712;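 active means blocking of liver enzyme CYP2C9 beyond about 50% at 5 µM, limit read from the data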
CYP2C19 activ: human CYP2C19 activators, primary screen, biochemical, luminescence; AID 1025, 2008; Cytochrome P450 2C19 (Homo sapiens), P33261; activation factor at 5 µM; 96,000 tested, under 10 active; recombinant CYP2C19, luciferin-H EGE luminescence; active compounds read high; 0 = fully inhibited enzyme, 1 = untreated enzyme;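 active means activation factor of at least 2 at 5 µM in the primary screen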;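 further: 0 = wells with 2.5 mM tranylcypromine and 1 = vehicle-only wells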
CYP2C9 act: human CYP2C9 activators, primary screen, biochemical, luminescence; Cytochrome P450 2C9 (Homo sapiens), P11712; recombinant CYP2C9, luciferin-H conversion; active compounds read high; factor 1 = untreated enzyme, 0 = blocked; activation factor at 5 µM; hit rate 1.4% among 96,000; AID 1024, 2008;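 active means activation factor of 2 or more for CYP2C9 at a 5 µM dose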;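 further: 0 = sulfaphenazole-blocked wells and 1 = vehicle-only wells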
Active calls of the source: *; . = no result given. This is a sample that favours compounds with a hit; in the whole collection about 27% have one here.

SMILES	CYP2C19 inhib	EphB4 antag	CYP2C9 inhib	CYP2C19 activ	CYP2C9 act
O=S1(=O)Nc2c(ccc3cccnc23)-c2ccccc21	4.4	.	64.7*	1	0.4
CCCCNC(=O)CCn1c(=O)c2ccccc2n(CC(=O)Nc2ccccc2OCC)c1=O	40.1	1.3	75.4*	0.6	0.2
CCn1c(SCC(=O)NCc2cccs2)nnc1-c1ccco1	40.9	.	12.1	0.6	0.9
O=C(O)C1C2C=CC(C2)C1C(=O)Nc1cccc(C(=O)N2CCCCC2)c1 (configuration not stated)	-6.4	-7.6	-29.2	1.1	1.3
CCCSc1nc(NCc2ccco2)c2c3c(sc2n1)COC(C)(C)C3	39.1	-0.9	55.9*	0.6	0.4
O=C(OCc1nnc(-c2ccccc2)o1)c1cc(=O)c2ccccc2o1	0.3	-1.9	-5.3	1	1.1
CCOC(=O)c1c(C)[nH]c(C(=O)COC(=O)c2ccc(N3CCCC3=O)cc2)c1C	0.3	1.0	89.9*	1	0.1
CC(C)c1ccc(C(=O)CSc2n[nH]c(-c3ccncc3)n2)cc1	92.6*	3.8	94.3*	0.1	0.1
O=C1NC(NS(=O)(=O)c2ccccc2)(C(F)(F)F)C(=O)N1Cc1cccnc1 (configuration not stated)	3.0	-8.0	66.9*	1	0.3
O=c1[nH][nH]c2nc(C(F)(F)F)cc(C(F)(F)F)c12	0.3	-9.5	6.4	1	0.9
CC(C)(Oc1ccc(Cl)cc1)C(=O)Nc1ccncc1	99.9*	-0.4	97.1*	0	0
CCCCSc1nnc(-c2ccc(OC)cc2)n1C	.	0.9	.	.	.
CCOC(=O)CSc1nc2c(sc(=S)n2-c2ccccc2OC)c(=O)n1Cc1ccco1	85.2*	-1.3	54.6*	0.1	0.5
CCCn1c(SCc2nc3sc(C)c(C)c3c(=O)[nH]2)nc2ccccc2c1=O	36.9	-0.4	66.0*	0.6	0.3
COc1ccc(N2C(=O)CSC23C(=O)N2CCCc4cccc3c42)cc1 (configuration not stated)	10.6	-2.3	10.3	0.9	0.9
COc1ccc2oc(-c3ccccc3)c(C(N)=O)c2c1	20.9	.	-11.3	0.8	1.1
Cc1cccn2c(=O)c3cc(C(=O)NCCCn4ccnc4)n(C)c3nc12	32.4	.	60.5*	0.7	0.4
CC(C)Sc1oc(-c2ccco2)nc1S(=O)(=O)c1ccccc1	.	4.9	.	.	.
CC(CN1CCOCC1)C(=O)c1ccccc1 (configuration not stated)	25.6	-3.0	1.7	0.7	1
COc1ccccc1Nc1nc(N)nc(CN2CCC(Cc3ccccc3)CC2)n1	50.2*	3.8	71.5*	0.5	0.3
O=C(NCc1ccccc1)c1ccc(S(=O)(=O)N2CCCC2)cc1	4.4	2.1	30.1	1	0.7
COC(=O)Nc1ccc(S(=O)(=O)N(CCO)CC(F)(F)C(F)F)cc1	3.0	1.5	18.7	1	0.8
CC1CCN(c2cc(N3CCOCC3)c(F)cc2[N+](=O)[O-])CC1	27.5	-0.5	48.2	0.7	0.5
CCOC(=O)C1CCN(C(=O)Cc2ccc(C)cc2)CC1	20.9	-3.6	51.6*	0.8	0.5
Cc1ccc(CC(=O)Nc2ccccc2N2CCOCC2)cc1C	39.7	2.3	83.2*	0.6	0.2
SMILES	CYP2C19 inhib	EphB4 antag	CYP2C9 inhib	CYP2C19 activ	CYP2C9 act
Oc1ccc(N2CCN(C(c3ccccn3)c3nnnn3C3CCCC3)CC2)cc1 (configuration not stated)	.	-6.7	.	.	.
C=CCOc1ccccc1CN1CCSCC1	71.1*	-4.2	9.8	0.3	0.9
CCN1CC2=C(OC(N)=C(C#N)C2c2ccccc2)/C(=C\c2ccccc2)C1 (configuration not stated)	90.7*	-5.6	65.8*	0.1	0.3
CC(C(=O)Nc1sccc1C(N)=O)N1C(=O)C2CC=CCC2C1=O (configuration not stated)	8.7	3.0	18.6	0.9	0.8
C(=N\N(c1ccccc1)c1ccccc1)/c1ccc2c(c1)OCO2	12.0	6.1	55.6*	0.9	0.4
Cc1ccc2c(c1)[C@H]1OCC[C@H]1[C@@H](c1ccncc1)N2	100.3*	-2.8	83.7*	0	0.2
Cn1c(C(=O)N2CCCC(C(=O)NCCN3CCOCC3)C2)cc2sccc21 (configuration not stated)	-14.7	-0.5	-8.3	1.1	1.1
COc1ccc(S(=O)(=O)N(C)CC(=O)N2CCN(C)CC2)cc1C	-12.1	0.2	12.0	1.1	0.9
O=C(Cn1c(=O)oc2cc(S(=O)(=O)N3CCOCC3)ccc21)N1CCc2ccccc2C1	-14.2	-7.2	5.5	1.1	0.9
O=c1c2c3c(sc2n2cnnc2n1Cc1ccccc1)CN(Cc1ccccc1)CC3	65.7*	2.4	74.1*	0.3	0.3
Clc1ccc(C2CC(c3ccccc3)Nc3ncnn32)cc1 (configuration not stated)	75.3*	.	32.4	0.2	0.7
CC(C)CN(C(=O)COC(=O)Cc1c[nH]c2ccccc12)C1CCS(=O)(=O)C1 (configuration not stated)	27.5	1.0	7.0	0.7	0.9
CC(/C=C1\SC(=S)N(NC(=O)c2ccc(C)cc2)C1=O)=C\c1ccccc1	18.3	-6.5	61.2*	0.8	0.4
Clc1ccc(Cn2c(-c3cccnc3Cl)nc3ccccc32)c(Cl)c1	60.3*	9.7	58.0*	0.4	0.4
Cn1c(=O)oc2cc(S(=O)(=O)Nc3cccc4c3CCCC4)ccc21	65.7*	.	-141.9	0.3	2.4*
O=C(NC1CCCCC1)c1ccc(S(=O)(=O)N2CCCCC2)cc1	.	1.2	.	.	.
COc1ccc(S(=O)(=O)NNC(=O)c2csc(-n3nc(C)cc3C(F)(F)F)n2)cc1	16.3	-3.1	48.9	0.8	0.5
COc1ccc(/C=N/NC(=O)c2ccc3ccccc3c2)cc1OS(=O)(=O)c1ccc(NC(C)=O)cc1	78.0*	-12.4	87.4*	0.2	0.1
Cc1nc2nc(-c3ccccc3)cn2nc1C	52.3*	.	23.9	0.5	0.8
CCOC(=O)c1cnc(SC)nc1Nc1cccc2ccccc12	.	4.1	.	.	.
COc1ccc(-n2c(Cc3cccs3)nnc2SCC(=O)Nc2ccc3c(c2)OCCO3)cc1	55.5*	0.9	60.7*	0.4	0.4
N#Cc1cc2ccccc2nc1SCc1cccnc1	52.4*	.	39.7	0.5	0.6
COc1ccc(C)cc1S(=O)(=O)N(CC(=O)O)c1ccc(C)cc1	14.7	-3.6	36.5	0.9	0.6
Cc1cc2cc(C(c3nnnn3Cc3ccco3)N3CCc4ccccc43)c(=O)[nH]c2cc1C (configuration not stated)	12.0	3.7	24.6	0.9	0.8
CNC(=O)COC(=O)c1cc(=O)[nH]c2ccccc12	13.1	-3.2	7.6	0.9	0.9
COCCCNC(=O)CSc1ccc(Cl)cc1	23.7	-1.3	-5.0	0.8	1.1
CCOC(=O)C(=CNc1cccc(C)c1C)C(=O)OCC	.	-8.4	.	.	.
CC(OCC(O)CN(C)CCOc1ccccc1)c1ccc(Cl)cc1 (configuration not stated)	75.4*	-3.7	36.6	0.2	0.6
COc1ccc(Cn2c(N)c(C#N)c3nc4ccccc4nc32)cc1	19.9	-3.3	26.4	0.8	0.7

High-throughput results from PubChem.
